HTT ATP protect: Huntington cell model cytoprotection by ATP luminescence. actives 0.14% (n = 230,000). PC12 HTT-Q103 induced, cytoprotection, ATP luminescence, 40 h. AID 1471. Potency, µM (top dose mostly 56.4 µM), for the others: cytoprotection (ATP increase), most hits filed as activators; further: % of control where 0% means no effect; nearly all actives have a fitted effect of over 45% in size
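PC12 cells stably carrying ecdysone-inducible Htt exon 1 (Q103)–GFP were induced with 100 nM tebufenozide (final) alongside library compounds in a dose series. Cytoprotection was scored as retained ATP by ATPlite luminescence.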
HPGD inh: HPGD (human) dehydrogenase inhibition; P15428; purified HPGD, NADH fluorescence kinetic, PGE2 substrate; Potency, µM, for the others: at the top dose activity change, negative = inhibition, hits mostly inhibitors; actives 4.3% (n = 150,000); active means well fitted inhibition curve with a large enough effect, not every such curve was filed as active; inconclusive means small, poorly fitted or top-dose-only effect, or another doubt; inactive means no such curve, though single readings can be large or run the other way; further: on the % scale 0 is the no-effect control and ±100 the full control effect
Target sequence (P15428 whole entry, looked up): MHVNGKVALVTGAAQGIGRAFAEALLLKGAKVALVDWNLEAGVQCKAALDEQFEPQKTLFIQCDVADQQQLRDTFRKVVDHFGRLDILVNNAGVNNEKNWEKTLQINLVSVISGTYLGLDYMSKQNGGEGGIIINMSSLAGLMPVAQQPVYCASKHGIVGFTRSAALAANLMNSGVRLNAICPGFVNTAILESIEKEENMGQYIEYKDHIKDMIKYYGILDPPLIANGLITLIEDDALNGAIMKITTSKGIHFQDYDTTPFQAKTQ
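NADH formation kinetics: reaction with 30 uM PGE2 and 1 mM NAD+ (final), 20 nM enzyme, Tris-HCl pH 8 with Tween 20, after 15 min compound preincubation at room temperature. Fluorescence change, last versus first of five reads.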
ALDH1A1 inh: blocks purified human ALDH1A1 activity. P00352. Purified ALDH1A1, NADH fluorescence, propionaldehyde substrate. Potency, µM (titrated, usually from 75.3 µM), without a hit: top-dose activity, negative = inhibition, usual class: inhibitors. actives 7.3% (n = 220,000). AID 1030; active means well fitted inhibition curve with a large enough effect, not every such curve was filed as active; inconclusive means small, poorly fitted or top-dose-only effect, or another doubt; inactive means no such curve, though single readings can be large or run the other way;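 further: plate controls were no enzyme wells and a reference inhibitor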
Target sequence (P00352 whole entry, looked up): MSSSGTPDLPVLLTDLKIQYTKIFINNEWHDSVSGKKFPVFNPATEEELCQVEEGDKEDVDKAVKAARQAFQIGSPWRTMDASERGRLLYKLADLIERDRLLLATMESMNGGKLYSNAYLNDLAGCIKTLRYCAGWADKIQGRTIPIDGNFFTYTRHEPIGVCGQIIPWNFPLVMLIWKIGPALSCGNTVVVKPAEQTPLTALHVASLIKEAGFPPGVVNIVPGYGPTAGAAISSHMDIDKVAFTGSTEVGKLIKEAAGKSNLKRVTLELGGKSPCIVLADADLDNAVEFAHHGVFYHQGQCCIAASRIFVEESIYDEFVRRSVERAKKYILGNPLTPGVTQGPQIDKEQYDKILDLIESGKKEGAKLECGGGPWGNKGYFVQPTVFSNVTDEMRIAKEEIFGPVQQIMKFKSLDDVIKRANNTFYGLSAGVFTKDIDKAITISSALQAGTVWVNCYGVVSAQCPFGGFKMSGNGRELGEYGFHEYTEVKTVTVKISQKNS
LMNA splice mod: changes lamin A minigene splicing in HeLa cells | Potency, µM (doses to about 46.1 µM), for inactives: at the highest dose ratio change, negative = inhibition, usual class: inhibitors | HeLa LMNA splicing GFP/RFP minigene ratio, 48 h | actives 0.01% (n = 200,000); active means well fitted inhibition curve with a large enough effect in the signal ratio, with a control signal flat, not every such curve was filed as active; inconclusive means small, poorly fitted or top-dose-only effect, or effect the other way, or a change in a side signal; the % refers to the signal ratio; further: on the % scale 0 is the no-effect control and ±100 the full control effect
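Read-out is the ratio of GFP to DsRed2 object intensity, acquired by 488 nm laser-scanning cytometry on HeLa lamin A-EGFP minigene reporter cells. Compound incubation 48 hrs at 37 °C in Opti-MEM with 2% FBS; DMSO 0.5% final.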
HTT aggregate: reduces HttQ103-GFP aggregates in PC12 cells | PC12 HttQ103-GFP aggregates, Acumen cytometry, 40 h | Potency, µM (titrated, usually from 46.1 µM), for the others: top-dose activity change, negative = inhibition, hits mostly inhibitors | actives 1.1% (n = 220,000); further: on the % scale 0 is the no-effect control and ±100 the full control effect; nearly all actives have a fitted effect of over 60% in size
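PC12 cells stably carrying ecdysone-inducible HTT exon 1 Q103–GFP were induced with tebufenozide (100 nM final) and treated with library compounds in titration. GFP aggregates in lysates were counted by laser scanning cytometry.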
The depositor's hits bear a star; u = inconclusive; x = not tested or not shown; ! = repeats disagree; [ ] = dose if it differs, or a comment. This is a sample that favours compounds with a hit; in the whole collection about 8.8% have one here. Unless noted, the call rests on the fitted dose curve; in most records, active means well fitted curve in the direction sought with a large enough effect; inconclusive means small, poorly fitted or top-dose-only effect, or another doubt; inactive means no such curve, though single readings can be large; an effect the other way counts as inactive or inconclusive. Potency means the concentration at half of the fitted maximal effect.

SMILES | HTT ATP protect | HPGD inh | ALDH1A1 inh | LMNA splice mod | HTT aggregate
CC(C)(C)CC(=O)Nc1cc(S(=O)(=O)N2CCOCC2)ccc1N1CCCC1 | -5%[10 µM] | x | x | x | -3%[9.22 µM]
CCN(CC)CCNC(=O)CSc1c2c(nc3cc(Cl)ccc13)CCCC2 | x | x | 4% | x | u
C#CCCCO/N=C1/C[C@@H](O)[C@@H](O)[C@@H]2[C@@H]3C(=O)N(C[C@@H]4CCCO4)C(=O)[C@H]3CC[C@H]12 | 3%[10 µM] | x | 2%[13.5 µM] | x | x
CC(C)Cn1cc(NC(=O)N2CCN(c3ccc(F)cc3)CC2)c2ccccc2c1=O | x | x | x | 9%[46 µM] | x
O=[N+]([O-])c1ccc(SCCc2ccccn2)cc1 | 1%[10 µM] | x | x | x | -12%[9.22 µM]
C=C(C)C(=O)OCC(=O)NCc1ccccc1 | -15% | x | 1% | x | -18%
O=C(NCc1ccccc1)C1CCC(CNc2c(N3CCCCC3)c(=O)c2=O)CC1 (configuration not stated) | x | 20µM* | 4% | -6% | 0%
Cc1[nH]n(-c2ccccc2)c(=O)c1N=O | x | x | -7% | 5%[46 µM] | 0.63µM*
Cc1ccc(CN/C=C/C(=O)c2ccc(Br)cc2)cc1 | -38% | u | 16µM* | u | -1%
CCC(CC)NCc1ccc2c(c1)c1ccccc1n2CC | -12%[10 µM] | x | 20µM* | x | -25%[9.22 µM]
CCOc1ccc(/C=N/OCC(=O)Nc2ccc(OCc3ccccc3)cc2)cc1OC | -21%[10 µM] | u | -4% | u | 7%
N[C@H](Cc1cnc[nH]1)C(=O)O | -29% | -12% | 20% | x | x
O=C1c2cccc3c([N+](=O)[O-])ccc(c23)C(=O)N1c1ccccn1 | 10% | 28µM* | 5% | -27% | 24%
COc1ccccc1/C=C/C=N/n1c(-c2n[nH]c3c2CCC3)n[nH]c1=S | -3%[10 µM] | x | 8.9µM* | x | 3%[9.22 µM]
C=CCSc1nnc(CSc2nc3sc4c(c3c(=O)[nH]2)CCCC4)n1-c1ccccc1 | 12% | -26% | u | u | -17%
O=C(N/N=C1/C[C@@H](O)[C@@H](O)[C@@H]2[C@@H]3C(=O)N(C[C@@H]4CCCO4)C(=O)[C@H]3CC[C@H]12)OCc1ccccc1 | -35%[10 µM] | x | u | x | x
COCCNC(=O)CN(c1ccc(C)cc1)S(=O)(=O)c1ccc(SC)cc1 | 0% | -12% | -47% | 2% | -12%
CC(=O)N1CCN(c2ccc([N+](=O)[O-])cc2)CC1 | -6%[10 µM] | x | 1% | 1%[46 µM] | -10%[9.22 µM]
COc1ccc(NS(=O)(=O)c2ccc(N3CC(O)=C(c4ccccc4)C3=N)cc2)cc1 | 6%[10 µM] | x | x | x | -3%[9.22 µM]
CCCCOc1ccccc1NC(=O)CC1Nc2ccccc2NC1=O (configuration not stated) | -1% | -7% | 14µM* | 6% | 9%
CCCCS(=O)(=O)/C=C\C=C/S(=O)(=O)CCCC | -97%[10 µM] | 25µM* | 4µM* | u | u
CCOc1ccc(-c2csc(Cn3c(CN4CCN(C)CC4)nc4ccccc4c3=O)n2)cc1 | 19%[10 µM] | x | 14µM* | -20% | 31%
CC1(C)CC(=O)C(C=Nc2ccc3cn[nH]c3c2)=C(O)C1 | -37% | -18% | 14µM* | 8% | -12%
CCOc1ccccc1NC(=O)CN1C(=O)C(=O)N(Cc2ccco2)C1=O | -10%[10 µM] | x | 6% | 10%[46 µM] | 3%
O=C(CCOc1ccccc1)Nc1ccc(S(=O)(=O)N2CCCC2)cc1 | -12% | -9% | 22µM* | -2% | 0%
SMILES | HTT ATP protect | HPGD inh | ALDH1A1 inh | LMNA splice mod | HTT aggregate
CC(C)(C)n1nnnc1C(c1ccc(C(F)(F)F)cc1)N(Cc1ccc(F)cc1)Cc1ccco1 (configuration not stated) | -17%[10 µM] | -10% | 3% | u | 16µM*
COc1ccc(NC(=O)CNc2cc(S(=O)(=O)N3CCOCC3)ccc2NCC2CCCO2)cc1 (configuration not stated) | -30% | x | 7.1µM* | 5%[46 µM] | 16%
S=C(Nc1ccccc1)N1N=CCC1c1ccccc1 (configuration not stated) | -2% | 0% | u | 0% | 20%
S=c1[nH]nc(-c2cc(-c3ccccc3)n[nH]2)n1/N=C/C=C/c1ccco1 | 7%[10 µM] | x | u | x | -18%[9.22 µM]
CCCCCC=CCC=CCCCCCCCC(=O)OCC | -32% | x | x | x | -6%
c1ccc(CSc2nnc(-c3ccncc3)o2)cc1 | 18% | -18% | u | u | u
CN(C)c1ccc(CNC(=O)C2(C)C=CCN2C(=O)c2ccccc2)cc1 (configuration not stated) | 18% | -17% | 18µM* | x | x
COc1cccc(OC)c1C(=O)NC(=S)Nc1ccc2c(c1)Cc1ccccc1-2 | 1% | -17% | 10µM* | 3% | -1%
O=C(CCl)Nc1cc(-c2ccccc2)nn1-c1ccccc1 | -30% | -10% | 1.3µM* | u | 8%
O=C(CSCC(=O)N1CCCCC1)Nc1nc(-c2ccc(Cl)s2)cs1 | -16% | u | 25µM* | -9% | -3%
CCc1cc(=O)oc2cc(C)cc(OC(=O)c3ccco3)c12 | -22%[0.074 µM] | 0% | 10µM* | -16% | -32%
O=C(/C=C/c1cccc([N+](=O)[O-])c1)NCCSCc1ccc(Cl)cc1Cl | -3%[10 µM] | -8% | u | u | -3%
COc1ccc(Cl)cc1NC(=S)N(CCCN1CCOCC1)Cc1cn(C)c2ccccc12 | -54%[10 µM] | 28µM* | -14% | 5% | u
CN1CCN(C(=S)c2ccc(-c3cccc(Cl)c3Cl)o2)CC1 | x | 22µM* | u | u | -5%
O=C(C1=C[C@@H]2[C@H]3C(=O)N(c4ccccc4)C(=O)[C@H]3[C@@H](C(=O)c3ccc(Cl)cc3)N2C=C1)c1ccccc1 | -9%[10 µM] | -16% | 20µM* | -1% | -6%
S=c1[nH]nc(-c2ccncc2)n1/N=C/C(Cl)=C\c1ccccc1 | 0%[10 µM] | x | -14% | -12%[46 µM] | -22%[9.22 µM]
CC(=O)N1CCN(C(=O)CCC(=O)O)CC1 | -13%[10 µM] | x | x | x | -4%[9.22 µM]
Cc1cccc(N(C)S(=O)(=O)c2ccc3[nH]c(=O)c(=O)[nH]c3c2)c1 | 16% | 14µM* | u | -1% | -20%
Cc1csc2c(NC3CCN(Cc4ccccc4)CC3)ncnc12 | 5%[10 µM] | x | x | x | 26%[9.22 µM]
COc1cc(OC)cc(C(=O)N2CCN(Cc3cccc(F)c3)CC2)c1 | 21% | 0% | u | -2% | u
O=C(CSc1nc2ccccc2c(=O)n1Cc1ccc(C(=O)NC2CC2)cc1)NCc1ccco1 | -25% | 2.8µM* | -8% | u | 5%
c1cn2cc(-c3ccc4c(c3)OCO4)nc2s1 | -79% | 32µM* | 8.9µM* | 9% | 5%
C/C=C\C1=C(CO)C(=O)C2O[C@]2(CC=C(C)C)C1=O (some centres not stated) | -17%[10 µM] | x | -1%[13.5 µM] | x | x
O=S(=O)(NCCc1csc2nc(-c3ccc(F)cc3)nn12)c1ccc2c(c1)OCCO2 | x | x | x | 13%[46 µM] | x
COc1ccc(Nc2nc(NCc3ccco3)nc(N/N=C/c3ccc(O)cc3)n2)cc1 | 13%[10 µM] | u | 4% | u | -3%
